Here are results for five compounds from PubChem BioAssay.

Experiment [1] is described as follows: compounds binding Alexa647 anti-His antibody – biochemical, small-molecule microarray, 635 nm fluorescence, artefact control for SMM control protein annotation, primary screen (AID 1128).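 Also: score merges feature fluorescence with signal-to-noise for each printed compound spot.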 As to conditions: higher = more signal.
Experiment [2] has as its system Human papillomavirus type 1a E7 protein (residues 1-88). As to the kind of experiment: HPV1a E7 small-molecule binders, primary screen, biochemical, small-molecule microarray, residues 1-88, 635 nm (AID 1129). As to conditions: small-molecule microarray binding, fluorescence 635 nm; higher = more signal.
Experiment [3] addresses Focal adhesion kinase 1 (Homo sapiens) (UniProt Q05397). Description: PTK2 protein binding on printed compound slides – biochemical, small-molecule microarray, 635/667 nm fluorescence, BSA, DTT, primary screen (AID 1130).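 Also: composite of spot emission at 667 nm and signal to noise over triplicate slides.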 The following applies: 635 nm fluorescence, higher = more signal.
The test system of experiment [4] is Fibrinogen (Alexa647-labelled). As to the kind of experiment: Alexa647-fibrinogen binding to printed small molecules – biochemical, small-molecule microarray, 635/667 nm fluorescence, artefact control for SMM control-protein annotation, profiling panel (AID 1131).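 Also: z-score merges 667 nm fluorescence with per-spot signal-to-noise over triplicate slides.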 As to conditions: fibrinogen-A647 binding fluorescence, higher = more signal.
In experiment [5] the target is Follistatin (Homo sapiens) (UniProt P19883). Description: FST protein binding to printed compounds – biochemical, small-molecule microarray, 635/667 nm fluorescence, primary screen (AID 1132). The following applies: 635 nm fluorescence, higher = more signal.
Chain of Follistatin (Homo sapiens) (P19883 whole entry, looked up): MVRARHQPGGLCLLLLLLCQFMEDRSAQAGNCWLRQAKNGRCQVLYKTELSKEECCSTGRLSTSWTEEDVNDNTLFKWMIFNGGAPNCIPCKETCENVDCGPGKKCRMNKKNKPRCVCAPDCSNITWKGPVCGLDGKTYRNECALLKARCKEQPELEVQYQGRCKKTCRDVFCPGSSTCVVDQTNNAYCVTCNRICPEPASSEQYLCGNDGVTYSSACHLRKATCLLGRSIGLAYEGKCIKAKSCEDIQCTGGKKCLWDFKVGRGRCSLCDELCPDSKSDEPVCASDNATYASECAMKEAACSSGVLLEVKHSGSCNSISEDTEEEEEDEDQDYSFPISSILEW
For experiment [6], the target named is Fibroblast growth factor 2 (Homo sapiens) (UniProt P09038). As to the kind of experiment: basic fibroblast growth factor binding to printed compounds – biochemical, small-molecule microarray, 635/667 nm fluorescence, primary screen (AID 1133). As to conditions: FGF2, fluorescence 635/667, higher = more signal.
Chain of Fibroblast growth factor 2 (Homo sapiens) (P09038 whole entry, looked up): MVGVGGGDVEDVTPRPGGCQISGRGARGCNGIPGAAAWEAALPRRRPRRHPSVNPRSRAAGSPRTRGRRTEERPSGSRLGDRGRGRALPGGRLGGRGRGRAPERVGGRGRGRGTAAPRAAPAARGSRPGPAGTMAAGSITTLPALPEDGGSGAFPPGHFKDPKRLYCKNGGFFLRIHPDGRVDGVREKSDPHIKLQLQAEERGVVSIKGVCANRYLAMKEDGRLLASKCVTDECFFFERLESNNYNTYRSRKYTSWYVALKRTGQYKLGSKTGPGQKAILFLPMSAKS
A short description of experiment [7]: JC-1 mitochondrial potential readout, lung cancer cells – cell-based, A549, JC-1 fluorescence, basal, 24 h, 100 nL, profiling panel (AID 1138).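 Also: A549 lung adenocarcinoma cells under basal conditions with no added stimulus; test concentration not given here.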 The following applies: higher = more signal.
The next experiment deals with Lefty1. Description: Lefty1 protein binding to printed compounds – biochemical, small-molecule microarray, 635/667 nm fluorescence, primary screen (AID 1139). As to conditions: fluorescence 635/667, higher = more signal.
Experiment [8] has as its system wheat germ agglutinin (Triticum aestivum), Alexa647-labelled. As to the kind of experiment: Alexa647-WGA lectin binding to printed small molecules – biochemical, small-molecule microarray, 635/667 nm fluorescence, artefact control for SMM control-protein annotation, profiling panel (AID 1140).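 Also: score merges 667 nm feature emission with signal to noise over triplicate slides.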 The following applies: WGA-A647 binding, 635 nm fluorescence, higher = more signal.

Experiment [9] addresses Luciferin 4-monooxygenase (Photinus pyralis) (UniProt P08659). Description: inhibition of purified Photinus pyralis luciferase – biochemical, luminescence, purified enzyme, 2006 set, primary screen (AID 1141).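 Also: cell-free assay with purified firefly luciferase at 100 ng per well in PBS; test concentration not given here.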 As to conditions: purified firefly luciferase, SteadyGlo luminescence, 30 min; higher = more signal, called active from +8 up or from −8 down.
Experiment [10] concerns Wnt5a (protein binding on small-molecule microarray). Description: small molecules binding Wnt5a protein – biophysical, small-molecule microarray, 635/667 nm fluorescence, primary screen (AID 1142).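 Also: fluorescence read at 667 nm with signal to noise per printed feature.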 The following applies: 635 nm fluorescence, higher = more signal.
Experiment [11] can be described thus: ATP-based viability of Huh7 replicon cells – cell-based, CellTiter-Glo luminescence, basal, 48 h, cytotoxicity control for HCV replication inhibitor project, primary screen (AID 1143).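 Also: Huh7 hepatoma cells carrying a hepatitis C replication reporter with no stimulus; test concentration not given here.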 The following applies: higher = more signal, called active from +8 up or from −8 down.
Experiment [12] in a line: Pseudomonas biofilm growth suppression – PAO1 strain, BacTiter-Glo luminescence, LB-PBS, primary screen (AID 1144). As to conditions: P. aeruginosa PAO1 biofilm, 12 h, higher = more signal.
Experiment [13] is described as follows: basal CRE-LacZ reporter activity in PC12 – cell-based, unstimulated, primary screen (AID 1145). As to conditions: no forskolin, luminescence, 4.5 h, higher = more signal, called active from +8 up or from −8 down.
Experiment [14] is described as follows: forskolin-driven CRE-LacZ activity in PC12 – cell-based, CRE-LacZ reporter, forskolin-stimulated, primary screen (AID 1146).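 Also: PC12 cells with 6xCRE LacZ reporter stimulated by forskolin 10 µM; beta-galactosidase reporter signal reflecting CREB driven transcription.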 As to conditions: luminescence, 4.5 h, higher = more signal, called active from +8 up or from −8 down.
In experiment [15] the target is Streptavidin (Streptomyces avidinii) (UniProt P22629). As to the kind of experiment: compounds binding control protein streptavidin – biophysical, small-molecule microarray, 635/667 nm fluorescence, artefact control for SMM compound annotation, primary screen (AID 1147).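 Also: signal reflects streptavidin binding to arrayed compounds as a control protein.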 The following applies: higher = more signal.
Chain of Streptavidin (Streptomyces avidinii) (P22629 whole entry, looked up): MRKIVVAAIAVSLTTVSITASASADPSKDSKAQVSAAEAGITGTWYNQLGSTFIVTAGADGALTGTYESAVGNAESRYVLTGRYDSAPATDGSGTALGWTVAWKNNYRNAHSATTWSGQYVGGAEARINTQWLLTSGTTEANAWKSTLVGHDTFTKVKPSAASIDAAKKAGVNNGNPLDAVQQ
Experiment [16] can be described thus: probe aInhba binding on compound microarray – biochemical, small-molecule microarray, 635/667 nm fluorescence, primary screen (AID 1148).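 Also: score merges 667nm spot fluorescence with signal-to-noise for antibody binding to printed compounds.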 As to conditions: higher = more signal.
Experiment [17] addresses Torsin-1A (Homo sapiens) (UniProt O14656). Description: TOR1A wild-type binding on microarray – cell lysate, small-molecule microarray, lysate, 635/667 nm, primary screen (AID 1149). As to conditions: COS7 hTOR1A-WT lysate, 635 nm fluorescence, higher = more signal.
Experiment [18] shares this target. Description: torsin A mutant lysate binding on microarrays – cell lysate, small-molecule microarray, COS7 lysate, 635/667 nm fluorescence, primary screen (AID 1150).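 Also: score pools 667 nm emission and signal to noise measuring lysate protein binding.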 The following applies: COS7 hTOR1A mutant lysate, 635 nm fluorescence, higher = more signal.
Experiment [19] concerns Sonic hedgehog protein (Shh). As to the kind of experiment: Sonic hedgehog microarray binding compounds – biochemical, small-molecule microarray, 635/667 nm fluorescence, primary screen (AID 1151).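 Also: Shh protein binding to compounds spotted on small-molecule microarray slides; score combines spot fluorescence intensity with signal-to-noise across triplicate slides.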 The following applies: 635 nm fluorescence, higher = more signal.

Activity calls are given as the source filed them. Unless noted, no rule for the calls is given here.

Chain of Luciferin 4-monooxygenase (Photinus pyralis) (P08659 whole entry, looked up): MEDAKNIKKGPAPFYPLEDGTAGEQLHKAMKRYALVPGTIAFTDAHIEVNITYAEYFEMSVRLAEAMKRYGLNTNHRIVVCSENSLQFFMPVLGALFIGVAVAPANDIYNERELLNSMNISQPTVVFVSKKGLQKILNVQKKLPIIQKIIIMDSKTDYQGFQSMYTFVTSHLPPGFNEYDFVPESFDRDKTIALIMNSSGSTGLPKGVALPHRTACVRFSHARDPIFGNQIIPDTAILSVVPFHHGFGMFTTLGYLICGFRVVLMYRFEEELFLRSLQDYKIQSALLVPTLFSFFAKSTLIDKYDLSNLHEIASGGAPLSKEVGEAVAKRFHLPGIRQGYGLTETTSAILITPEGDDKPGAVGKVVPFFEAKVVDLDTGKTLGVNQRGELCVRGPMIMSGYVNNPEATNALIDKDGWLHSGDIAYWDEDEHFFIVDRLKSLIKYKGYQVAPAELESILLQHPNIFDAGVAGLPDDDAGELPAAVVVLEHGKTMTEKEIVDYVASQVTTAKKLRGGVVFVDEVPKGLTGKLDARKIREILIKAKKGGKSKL
Chain of Torsin-1A (Homo sapiens) (O14656 whole entry, looked up): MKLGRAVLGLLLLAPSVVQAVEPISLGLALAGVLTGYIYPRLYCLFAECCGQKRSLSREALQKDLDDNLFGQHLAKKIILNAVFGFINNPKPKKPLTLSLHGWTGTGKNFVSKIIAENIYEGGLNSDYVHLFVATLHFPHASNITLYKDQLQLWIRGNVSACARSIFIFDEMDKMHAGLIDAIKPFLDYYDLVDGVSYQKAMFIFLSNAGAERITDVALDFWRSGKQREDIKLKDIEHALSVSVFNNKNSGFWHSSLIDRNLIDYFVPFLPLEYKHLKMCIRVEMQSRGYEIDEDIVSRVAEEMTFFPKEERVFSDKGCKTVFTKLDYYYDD
Chain of Focal adhesion kinase 1 (Homo sapiens) (Q05397 whole entry, looked up): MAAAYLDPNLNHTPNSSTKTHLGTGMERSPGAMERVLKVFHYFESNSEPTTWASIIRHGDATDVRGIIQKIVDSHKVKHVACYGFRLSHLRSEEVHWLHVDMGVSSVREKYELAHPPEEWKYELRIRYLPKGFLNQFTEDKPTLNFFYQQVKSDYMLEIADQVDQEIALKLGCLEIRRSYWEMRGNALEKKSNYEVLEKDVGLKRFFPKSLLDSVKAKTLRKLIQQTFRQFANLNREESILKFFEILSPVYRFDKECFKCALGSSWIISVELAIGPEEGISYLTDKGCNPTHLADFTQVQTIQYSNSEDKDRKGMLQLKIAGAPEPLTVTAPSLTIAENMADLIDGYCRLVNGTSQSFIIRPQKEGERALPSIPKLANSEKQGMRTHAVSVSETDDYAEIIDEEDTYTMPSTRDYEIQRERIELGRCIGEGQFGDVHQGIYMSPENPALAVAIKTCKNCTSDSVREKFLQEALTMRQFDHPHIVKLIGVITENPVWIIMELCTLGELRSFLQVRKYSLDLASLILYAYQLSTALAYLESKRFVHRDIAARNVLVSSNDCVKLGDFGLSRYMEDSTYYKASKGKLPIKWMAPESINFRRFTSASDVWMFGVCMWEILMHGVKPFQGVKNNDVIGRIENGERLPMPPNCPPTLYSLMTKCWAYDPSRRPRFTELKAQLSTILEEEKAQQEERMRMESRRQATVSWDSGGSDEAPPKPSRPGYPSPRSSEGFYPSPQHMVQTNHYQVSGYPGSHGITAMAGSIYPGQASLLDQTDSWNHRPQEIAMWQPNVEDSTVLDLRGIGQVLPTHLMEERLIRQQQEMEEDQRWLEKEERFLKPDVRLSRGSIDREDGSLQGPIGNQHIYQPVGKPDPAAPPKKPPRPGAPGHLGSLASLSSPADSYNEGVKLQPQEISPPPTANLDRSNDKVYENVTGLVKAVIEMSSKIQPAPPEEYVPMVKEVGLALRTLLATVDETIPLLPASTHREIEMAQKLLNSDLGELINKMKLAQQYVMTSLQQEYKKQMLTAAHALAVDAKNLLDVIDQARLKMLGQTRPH

Turning to `CC#CCO[Si](C#CCCCCCC)(C(C)C)C(C)C`, the composite z-score was -0.19 in experiment [1]; -0.419 in [2]; -0.103 in experiment [3]; -1.49 in experiment [4]; -2.99 in experiment [5]; -2.42 in experiment [6]. Also, the composite z-score with Lefty1 is -1.93; in experiment [8], 0.064; in experiment [10], -1.15; in experiment [15] it was -2.45; in experiment [16], -0.288; with Torsin-1A (Homo sapiens) [17], -1.46. Moreover, the composite z-score in the experiment with Torsin-1A (Homo sapiens) [18] was -1.03; in experiment [19] it was -1.62. Besides, the z-score in experiment [7] is -0.996; in experiment [9], 0.944 (inactive); in experiment [11], -1.03 (inactive); in [12] it was -1.06 (inactive); in experiment [13], -0.374 (inactive); in [14] it was 2.09 (inactive).

Take `CCOC(=O)C[C@H]1[C@H](OC(=O)c2cc3ccccc3oc2=O)[C@@H](NC(=O)C2CCCCC2)c2cc(OCCCO)ccc2N1C(=O)Cc1ccc(OC)cc1`: the composite z-score was 0.737 in experiment [1]; 0.122 in experiment [2]; -0.207 in [3]; 0.231 in experiment [4]; 0.722 in experiment [5]; 0.188 in [6]. Also, the composite z-score came to 0.646 in the experiment with Lefty1; 0.507 in [8]; 0.418 in experiment [10]; 0.214 in [15]; 0.243 in experiment [16]; 0.144 with Torsin-1A (Homo sapiens) [17]. Besides, the composite z-score with Torsin-1A (Homo sapiens) [18] is 0.384; in experiment [19] it was 1.15. Besides, the z-score in [7] is 0.0812; in experiment [9], 0.696 (inactive); in experiment [11] it was -0.588 (inactive); in [12] it was -0.273 (inactive); in experiment [13], 0.849 (inactive); in [14], -0.0784 (inactive).

For `COCCOC(=O)N1C(=O)[C@@]2(c3cc(C#CC4=CCCCC4)ccc31)[C@H](c1ccccc1OCCO)N1[C@H](c3ccccc3)[C@H](c3ccccc3)OC(=O)[C@H]1[C@@H]2C(N)=O`, the composite z-score in experiment [1] is 1.48; in experiment [2], 1.17; in [3] it was 0.539; in experiment [4], 0.83; in experiment [5], 1.06; in [6], 1.36. Also, the composite z-score was 0.91 in the experiment with Lefty1; -0.0974 in [8]; 0.288 in experiment [10]; 0.771 in experiment [15]; -0.115 in [16]; 1.21 in the experiment with Torsin-1A (Homo sapiens) [17]. Further, the composite z-score in the experiment with Torsin-1A (Homo sapiens) [18] stood at 0.137; in experiment [19] it was 1.7. In addition, the z-score was -1.8 in experiment [7]; -1.74 (inactive) in [9]; -6.61 (inactive) in experiment [11]; -1.73 (inactive) in experiment [12]; -2.37 (inactive) in experiment [13]; -1.6 (inactive) in experiment [14].

As to `CN(C)C(=O)[C@]1(Cc2ccccc2)N=C(c2ccc(OCCCO)cc2)O[C@@H]1c1ccccc1`, the composite z-score in [1] is 2.94; in [2], 1.25; in experiment [3] it was 0.593; in [4], 1; in [5], 0.973; in [6] it was -0.263. Further, the composite z-score is -0.222 in the experiment on Lefty1; 1.2 in experiment [8]; 0.0831 in experiment [10]; 0.589 in experiment [15]; 0.0184 in experiment [16]; 0.193 with Torsin-1A (Homo sapiens) [17]. For the same compound, the composite z-score with Torsin-1A (Homo sapiens) [18] is 0.71; in [19], -0.46. For the same compound, the z-score in experiment [7] was 0.473; in experiment [9], -0.701 (inactive); in experiment [11], -3.35 (inactive); in experiment [12] it was 0.18 (inactive); in experiment [13] it was 1.24 (inactive); in experiment [14], 0.14 (inactive).

Consider `O=C1OCCC/C=C\[C@H]2OC34C=CCN(Cc5ccccc5)C(=O)[C@H]3N(CCCCCO)C(=O)[C@@H]4C12` (stereo not given in full), for which the composite z-score is -0.862 in [1]; -1.2 in experiment [2]; -0.603 in experiment [3]; -1.62 in [4]; -1.07 in [5]; -0.883 in [6]. In addition, the composite z-score with Lefty1 was -0.696; in [8] it was -1.09; in experiment [10] it was -0.238; in experiment [15], -1.26; in experiment [16], -0.186; with Torsin-1A (Homo sapiens) [17], -0.234. The figures for the composite z-score (with Torsin-1A (Homo sapiens) [18]; in experiment [19]) were -1.75 and 0.168, respectively. Moreover, the z-score is 0.537 in experiment [7]; -0.984 (inactive) in [9]; 0.255 (inactive) in experiment [11]; 1.2 (inactive) in [12]; 0.732 (inactive) in experiment [13]; 0.327 (inactive) in [14].
